From PubChem BioAssay
A number with no mark means an inactive call. Active and inactive are the calls of the source. Rule as the data show it, unless noted: active = inhibition above about 44%; inactive = the rest.

What was measured:
[1] = StAR promoter reporter inhibitors, counter-screen for LRH-1 inverse agonist project, cell-based, luminescence, high throughput (AID 651611; in the data active = inhibition above about 28%); conditions: StAR promoter luciferase reporter counterscreen, at 3.6 µM, active compounds read high
[2] = biological target: Nuclear receptor subfamily 5 group A member 2 (Homo sapiens) (UniProt O00482); assay: LRH-1 (NR5A2) inverse agonists, retest, confirmation, cell-based, luminescence (AID 651613; in the data active = inhibition above about 42%;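 also: HEK293T cells co-transfected with LRH-1 and StAR promoter luciferase reporter; 0% = vehicle wells and 100% = parental cells lacking receptor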); conditions: cell-based LRH-1 luciferase reporter, inverse agonism; at 3.6 µM; active compounds read high
[3] = biological target: Steroidogenic factor 1 (Homo sapiens) (UniProt Q13285); assay: SF1 (NR5A1) inverse agonists, counter-screen for LRH-1 inverse agonist project, cell-based, luminescence, high throughput (AID 651614); conditions: cell-based SF1 luciferase reporter, at 3.6 µM, active compounds read high;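 also: cells cotransfected with StAR promoter reporter and SF1 expression vector; 0% = vehicle on cells with receptor and 100% = vehicle on cells lacking receptor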
[4] = VP16 transactivation reporter inhibitors, counter-screen for LRH-1 inverse agonist project, cell-based, luminescence, high throughput (AID 651615; in the data active = inhibition above about 33%); conditions: Gal4-VP16 luciferase reporter cells, at 3.6 µM, active compounds read high

Sequence of Steroidogenic factor 1 (Homo sapiens) (Q13285 whole entry, looked up, the tested form may be a part): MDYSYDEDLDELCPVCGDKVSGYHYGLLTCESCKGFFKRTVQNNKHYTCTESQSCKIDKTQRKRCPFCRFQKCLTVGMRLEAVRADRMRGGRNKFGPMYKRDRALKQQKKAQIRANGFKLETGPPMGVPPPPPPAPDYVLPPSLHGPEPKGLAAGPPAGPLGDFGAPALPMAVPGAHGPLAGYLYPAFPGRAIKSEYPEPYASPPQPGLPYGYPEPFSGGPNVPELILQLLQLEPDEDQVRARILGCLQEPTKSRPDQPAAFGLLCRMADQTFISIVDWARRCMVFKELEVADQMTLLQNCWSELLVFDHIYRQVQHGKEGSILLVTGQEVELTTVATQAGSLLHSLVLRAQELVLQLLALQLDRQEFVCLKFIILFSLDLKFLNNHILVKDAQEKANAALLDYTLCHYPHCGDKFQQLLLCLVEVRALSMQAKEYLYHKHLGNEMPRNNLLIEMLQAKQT
Sequence of Nuclear receptor subfamily 5 group A member 2 (Homo sapiens) (O00482 whole entry, looked up): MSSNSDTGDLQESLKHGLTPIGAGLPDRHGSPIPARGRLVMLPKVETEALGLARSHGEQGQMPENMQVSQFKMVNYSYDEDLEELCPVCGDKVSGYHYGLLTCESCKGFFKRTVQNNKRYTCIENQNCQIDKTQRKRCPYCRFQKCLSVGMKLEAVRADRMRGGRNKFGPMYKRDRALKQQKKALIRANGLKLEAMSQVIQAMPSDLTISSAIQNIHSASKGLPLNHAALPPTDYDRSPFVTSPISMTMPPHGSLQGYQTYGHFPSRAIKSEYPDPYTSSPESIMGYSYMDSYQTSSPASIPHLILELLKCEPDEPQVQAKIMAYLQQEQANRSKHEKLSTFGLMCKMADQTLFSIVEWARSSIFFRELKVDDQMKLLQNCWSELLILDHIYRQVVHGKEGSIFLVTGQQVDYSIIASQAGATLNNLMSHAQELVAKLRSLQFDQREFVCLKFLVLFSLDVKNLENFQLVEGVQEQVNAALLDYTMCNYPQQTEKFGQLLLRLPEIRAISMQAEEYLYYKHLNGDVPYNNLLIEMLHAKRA

Row | SMILES | inhibition [1] | inhibition [2] | inhibition [3] | inhibition [4]
1 | O=C(Nc1ccc(F)cc1)C(c1cc2ccccc2o1)N1CCN(c2cccc(C(F)(F)F)n2)CC1 (stereo unspecified) | 11% | 24.9% | 35.4% | 16.1%
2 | O=c1cc(C2CCCCC2)[nH]c(=O)[nH]1 | 10.2% | 48.1% (active) | 48% (active) | 2.19%
3 | Cc1c(C)c2ccc(OCC(=O)N3CC[C@@]4(O)CCCC[C@H]4C3)cc2oc1=O | 14.5% | 39% | 25.6% | -3.1%
4 | O=C1c2ccccc2-n2c1nc1ccccc1c2=O | 41.1% (active) | 66.7% (active) | 57.8% (active) | 51% (active)
5 | Cn1c(SCC(=O)Nc2ccc(N3CCOCC3)cc2)nnc1-c1ccco1 | 0.8% | 56.5% (active) | 49.4% (active) | -17.8%
6 | CCOc1ccc(NC(=O)COC(=O)c2ccc3c(c2)OCCO3)cc1 | 14% | 57.6% (active) | 51.9% (active) | -12.9%
7 | COc1ccccc1OCc1nnc(SCC(=O)Nc2ccc(N3CCOCC3)cc2)n1C | -2.38% | 17.9% | 29.6% | -11.3%
8 | O=C(Cn1nnc2ccccc2c1=O)Nc1ccc2c(c1)CCC2 | -34.8% | 20.8% | 25.6% | 0.93%
9 | O=[N+]([O-])c1cc2ncccc2c2ncccc12 | 42.1% (active) | 56.2% (active) | 53.1% (active) | -8.8%
10 | Cc1ccc(Cl)cc1N1CCN(C(=O)C(C)n2ncn3cccc3c2=O)CC1 (stereo unspecified) | 7.03% | 35.4% | 41.2% | 2.84%
11 | O=C(Nc1cccc(S(=O)(=O)Nc2ccc(Cl)cc2)c1)c1ccc(Cl)nc1 | 41.3% (active) | 65% (active) | 63.3% (active) | 56.9% (active)
12 | O=C(Nc1cc(C(F)(F)F)cc(C(F)(F)F)c1)O[C@@H]1c2ccccc2[C@@H]2Cc3csc[n+]3[C@H]12 | 15.6% | 60% (active) | 58.4% (active) | 4.96%
13 | CC(=O)N1CCc2c(sc(NC(=O)CCS(=O)(=O)c3ccccc3)c2C#N)C1 | -5.27% | 60.1% (active) | 55.1% (active) | -11%
14 | CS(=O)(=O)c1ccc(Cl)c(NC(=O)Nc2ccccc2)c1 | -6.75% | 25.1% | 17.5% | -2.94%
15 | O=C(CCl)Nc1ccc(N2CCCCCC2)cc1 | 25% | 54.6% (active) | 51.3% (active) | -8.63%
16 | Cc1nnsc1C(=O)NC1CCCc2c1cnn2-c1ccc(F)cc1F (stereo unspecified) | 19.6% | 59.4% (active) | 55.4% (active) | 55.9% (active)
17 | O=C(N/N=C/c1ccc(Sc2ccccn2)o1)c1cccc([N+](=O)[O-])c1 | -2.81% | 44.3% (active) | 40% | 10.4%
18 | COc1ccc(NC(=O)CN2C(=O)NC(C)(c3ccc(C)cc3)C2=O)c([N+](=O)[O-])c1 (stereo unspecified) | 9.06% | 56.2% (active) | 55.1% (active) | -9.49%
19 | CN(C)CCNC(=O)c1cccc2nc3cccc(F)c3nc12 | 63.9% (active) | 81.5% (active) | 72.1% (active) | 55% (active)
20 | Cc1cc(O)c(NC(=O)c2cc([N+](=O)[O-])ccc2Cl)cc1C | 35% (active) | 53.6% (active) | 58.8% (active) | -8.66%
21 | CCc1c(C)nc(SCC(=O)Nc2ccc3c(c2)OCCO3)[nH]c1=O | 14.5% | 63.7% (active) | 54.7% (active) | -6.83%
22 | Cc1c(Cl)cccc1NC(=O)CSc1sc2c(O)cc(=O)[nH]c2c1C#N | -3.35% | 25.5% | 29.2% | 6.14%
23 | COc1cc(CNc2ccc(CNc3ncn[nH]3)cc2)ccc1OCC(=O)NC(C)(C)C | -5.1% | 14.1% | -3.26% | 15.7%
24 | CCC(NC(=O)CCl)c1ccc(C)cc1 (stereo unspecified) | 29.5% (active) | 67.3% (active) | 53.9% (active) | -27.2%
